# Reference: publication PMC7862700, “An all-to-all approach to the identification of sequence-specific readers for epigenetic DNA modifications on cytosine”
# Key:
# Assay in all cases: DAPPL (digital affinity profiling via proximity ligation, sequencing); 10 mM Tris-HCl pH 7.5, 50 mM NaCl, 1 mM DTT, 4% glycerol, room temperature, 30 min; GST-TFs on glutathione beads, 16-mer random dsDNA library, 0.1% formaldehyde crosslink after washing; high values mean tight binding
# Conditions in all cases: protein: recombinant; tags: N-terminal GST; dsDNA, one strand shown
# ELK1 = biological target: T1, ELK1 (Homo sapiens, UniProt P19419 1-428)
# T1 sequence: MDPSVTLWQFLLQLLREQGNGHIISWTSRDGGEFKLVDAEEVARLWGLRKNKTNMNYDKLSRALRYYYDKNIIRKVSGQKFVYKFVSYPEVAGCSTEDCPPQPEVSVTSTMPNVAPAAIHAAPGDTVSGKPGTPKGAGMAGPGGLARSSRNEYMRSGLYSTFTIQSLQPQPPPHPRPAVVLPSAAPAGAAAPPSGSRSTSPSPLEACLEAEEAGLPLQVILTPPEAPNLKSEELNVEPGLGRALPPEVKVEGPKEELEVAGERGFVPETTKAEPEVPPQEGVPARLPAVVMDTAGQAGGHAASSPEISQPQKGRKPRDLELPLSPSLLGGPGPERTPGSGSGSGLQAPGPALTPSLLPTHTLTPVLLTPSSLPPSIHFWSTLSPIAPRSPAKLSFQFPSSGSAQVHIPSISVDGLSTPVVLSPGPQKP
# Outline: (§1)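 After expression in yeast as GST fusions, human transcription factors were bound to glutathione beads, DNA-barcoded and mixed with a tag-only sample. The pools were incubated with 200 nmole of a 16-mer random double-stranded DNA library in Tris/NaCl/DTT/glycerol buffer (30 min, room temperature), washed and crosslinked with 0.1% formaldehyde. Proximity ligation with BsaI/T4 ligase ran for 1 h at 37 °C, before PCR amplification and sequencing on an Illumina NextSeq500. Binding signal is a hexamer's read frequency for a factor divided by its frequency for the tag-only sample.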
# GABPA = biological target: T2, GABPA (Homo sapiens, UniProt Q06546 1-454)
# T2 sequence: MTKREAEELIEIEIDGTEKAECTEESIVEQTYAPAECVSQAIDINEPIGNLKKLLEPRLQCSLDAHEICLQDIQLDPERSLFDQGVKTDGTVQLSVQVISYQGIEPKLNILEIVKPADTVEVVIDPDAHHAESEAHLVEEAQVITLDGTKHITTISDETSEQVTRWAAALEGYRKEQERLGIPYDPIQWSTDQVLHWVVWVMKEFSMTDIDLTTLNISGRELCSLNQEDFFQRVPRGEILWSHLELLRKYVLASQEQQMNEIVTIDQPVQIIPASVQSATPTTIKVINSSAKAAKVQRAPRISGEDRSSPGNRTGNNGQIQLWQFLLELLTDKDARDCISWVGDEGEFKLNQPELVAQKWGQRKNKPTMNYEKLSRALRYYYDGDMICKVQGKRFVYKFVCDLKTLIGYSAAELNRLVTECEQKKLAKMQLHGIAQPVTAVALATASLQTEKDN
# Outline: as §1
# ERG = biological target: T3, ERG (Homo sapiens, UniProt P11308 1-479)
# T3 sequence: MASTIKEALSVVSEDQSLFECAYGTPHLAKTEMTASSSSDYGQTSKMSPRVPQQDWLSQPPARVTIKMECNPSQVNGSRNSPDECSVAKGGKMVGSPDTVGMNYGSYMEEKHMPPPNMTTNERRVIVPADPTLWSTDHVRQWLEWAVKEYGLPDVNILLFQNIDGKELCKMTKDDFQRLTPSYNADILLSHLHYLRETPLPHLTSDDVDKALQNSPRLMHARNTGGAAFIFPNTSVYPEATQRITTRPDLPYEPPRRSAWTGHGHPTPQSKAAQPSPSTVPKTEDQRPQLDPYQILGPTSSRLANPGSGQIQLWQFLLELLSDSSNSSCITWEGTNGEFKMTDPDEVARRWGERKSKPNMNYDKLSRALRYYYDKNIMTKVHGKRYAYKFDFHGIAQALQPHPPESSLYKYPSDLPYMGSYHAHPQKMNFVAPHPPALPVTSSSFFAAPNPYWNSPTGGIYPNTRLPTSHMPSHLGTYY
# Outline: as §1
# ELF1 = ELF1 (Homo sapiens, UniProt P32519 1-619)
# Sequence of ELF1 (P32519 whole entry): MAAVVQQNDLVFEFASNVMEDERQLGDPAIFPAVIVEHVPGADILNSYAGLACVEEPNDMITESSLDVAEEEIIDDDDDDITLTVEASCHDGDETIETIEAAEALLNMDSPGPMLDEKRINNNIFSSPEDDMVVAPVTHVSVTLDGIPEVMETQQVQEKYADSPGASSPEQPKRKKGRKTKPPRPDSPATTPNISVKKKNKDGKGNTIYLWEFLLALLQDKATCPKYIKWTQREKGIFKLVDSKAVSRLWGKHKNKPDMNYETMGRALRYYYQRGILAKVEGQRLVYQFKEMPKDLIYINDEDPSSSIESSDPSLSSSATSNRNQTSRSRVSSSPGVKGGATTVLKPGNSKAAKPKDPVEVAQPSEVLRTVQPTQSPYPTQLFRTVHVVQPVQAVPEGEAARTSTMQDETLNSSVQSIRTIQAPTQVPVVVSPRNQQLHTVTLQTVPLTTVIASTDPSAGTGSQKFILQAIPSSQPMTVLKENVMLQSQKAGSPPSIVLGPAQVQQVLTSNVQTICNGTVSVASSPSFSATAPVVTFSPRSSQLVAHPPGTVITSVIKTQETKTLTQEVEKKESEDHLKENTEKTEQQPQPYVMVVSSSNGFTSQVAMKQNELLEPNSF
# Outline: as §1
# EHF = biological target: T4, EHF (Homo sapiens, UniProt Q9NZC4 1-300)
# T4 sequence: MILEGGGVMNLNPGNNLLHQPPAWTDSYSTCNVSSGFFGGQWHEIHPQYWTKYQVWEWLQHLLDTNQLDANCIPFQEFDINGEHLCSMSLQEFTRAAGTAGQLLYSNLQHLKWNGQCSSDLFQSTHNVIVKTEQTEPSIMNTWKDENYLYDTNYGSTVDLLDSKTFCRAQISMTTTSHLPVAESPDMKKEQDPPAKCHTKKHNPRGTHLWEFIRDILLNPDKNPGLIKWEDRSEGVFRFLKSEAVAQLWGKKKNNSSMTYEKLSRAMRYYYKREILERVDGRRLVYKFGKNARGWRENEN
# Outline: as §1
# ELK3 = biological target: T5, ELK3 (Homo sapiens, UniProt P41970 1-407)
# T5 sequence: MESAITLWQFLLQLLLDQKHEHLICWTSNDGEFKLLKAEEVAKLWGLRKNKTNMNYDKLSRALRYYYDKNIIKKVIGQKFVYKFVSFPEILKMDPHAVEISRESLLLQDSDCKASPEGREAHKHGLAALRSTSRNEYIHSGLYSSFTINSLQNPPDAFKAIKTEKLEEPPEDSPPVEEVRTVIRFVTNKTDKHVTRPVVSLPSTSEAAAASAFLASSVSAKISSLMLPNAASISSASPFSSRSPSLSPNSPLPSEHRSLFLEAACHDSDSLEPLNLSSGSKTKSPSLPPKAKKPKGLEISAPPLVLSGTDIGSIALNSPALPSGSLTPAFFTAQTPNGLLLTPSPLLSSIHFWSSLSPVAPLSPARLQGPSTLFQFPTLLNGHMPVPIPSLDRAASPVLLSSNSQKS
# Outline: as §1
# ETV5 = ETV5 (Homo sapiens, UniProt P41161 1-510)
# Sequence of ETV5 (P41161 whole entry): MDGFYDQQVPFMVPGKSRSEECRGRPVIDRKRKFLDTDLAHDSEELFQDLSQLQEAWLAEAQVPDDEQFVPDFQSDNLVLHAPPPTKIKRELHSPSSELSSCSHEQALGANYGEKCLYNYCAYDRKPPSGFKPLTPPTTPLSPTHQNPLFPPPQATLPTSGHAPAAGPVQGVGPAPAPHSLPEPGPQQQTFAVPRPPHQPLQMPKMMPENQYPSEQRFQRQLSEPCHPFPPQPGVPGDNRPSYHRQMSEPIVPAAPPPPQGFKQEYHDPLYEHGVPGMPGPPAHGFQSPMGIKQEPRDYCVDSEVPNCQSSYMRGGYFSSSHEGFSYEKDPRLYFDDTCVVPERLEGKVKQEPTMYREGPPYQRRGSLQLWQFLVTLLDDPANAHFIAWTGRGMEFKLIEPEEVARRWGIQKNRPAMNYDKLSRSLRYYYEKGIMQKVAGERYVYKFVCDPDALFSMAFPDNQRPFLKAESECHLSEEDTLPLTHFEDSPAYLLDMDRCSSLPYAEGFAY
# Outline: as §1
# SPIC = biological target: T6, SPIC (Homo sapiens, UniProt Q8N5J4 1-248)
# T6 sequence: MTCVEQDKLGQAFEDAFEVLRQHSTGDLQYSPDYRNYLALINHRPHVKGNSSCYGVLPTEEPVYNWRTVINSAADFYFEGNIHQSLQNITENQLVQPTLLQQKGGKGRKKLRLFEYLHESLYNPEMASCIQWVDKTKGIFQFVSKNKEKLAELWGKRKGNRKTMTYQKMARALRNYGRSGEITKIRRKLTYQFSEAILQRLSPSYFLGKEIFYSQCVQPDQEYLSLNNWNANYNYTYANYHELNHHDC
# Outline: as §1
# ELF4 = ELF4 (Homo sapiens, UniProt Q99607 1-663)
# Sequence of ELF4 (Q99607 whole entry): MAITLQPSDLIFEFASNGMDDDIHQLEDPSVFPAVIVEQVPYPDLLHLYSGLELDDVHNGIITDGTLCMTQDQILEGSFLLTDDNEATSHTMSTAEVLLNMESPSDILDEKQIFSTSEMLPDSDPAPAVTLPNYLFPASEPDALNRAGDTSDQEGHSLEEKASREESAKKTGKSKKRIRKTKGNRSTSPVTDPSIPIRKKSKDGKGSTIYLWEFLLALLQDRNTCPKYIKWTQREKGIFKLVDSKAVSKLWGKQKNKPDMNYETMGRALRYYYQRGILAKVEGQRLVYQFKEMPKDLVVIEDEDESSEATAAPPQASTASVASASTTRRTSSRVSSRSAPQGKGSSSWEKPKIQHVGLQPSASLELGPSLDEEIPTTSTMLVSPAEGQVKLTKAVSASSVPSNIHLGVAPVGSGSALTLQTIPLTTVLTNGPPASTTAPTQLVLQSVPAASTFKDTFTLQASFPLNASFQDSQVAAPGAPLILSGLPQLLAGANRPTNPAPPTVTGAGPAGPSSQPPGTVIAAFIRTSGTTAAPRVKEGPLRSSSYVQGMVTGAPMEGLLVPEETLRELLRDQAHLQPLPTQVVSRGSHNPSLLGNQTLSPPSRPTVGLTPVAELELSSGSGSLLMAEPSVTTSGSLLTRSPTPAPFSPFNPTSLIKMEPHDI
# Outline: as §1
# ELK4 = biological target: T7, ELK4 (Homo sapiens, UniProt P28324-2 1-405)
# T7 sequence: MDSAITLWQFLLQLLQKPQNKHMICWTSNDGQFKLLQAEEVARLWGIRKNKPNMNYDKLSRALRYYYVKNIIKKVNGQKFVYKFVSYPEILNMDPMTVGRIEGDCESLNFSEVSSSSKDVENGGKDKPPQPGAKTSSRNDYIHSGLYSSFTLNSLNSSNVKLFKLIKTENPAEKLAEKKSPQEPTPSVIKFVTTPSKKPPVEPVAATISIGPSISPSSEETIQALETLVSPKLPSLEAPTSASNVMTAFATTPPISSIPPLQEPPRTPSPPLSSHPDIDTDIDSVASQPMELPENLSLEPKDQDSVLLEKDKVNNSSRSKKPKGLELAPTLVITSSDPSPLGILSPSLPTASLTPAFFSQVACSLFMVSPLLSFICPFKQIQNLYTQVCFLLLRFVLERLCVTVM
# Outline: as §1
# ETV1 = ETV1 (Homo sapiens, UniProt P50549 1-477)
# Sequence of ETV1 (P50549 whole entry): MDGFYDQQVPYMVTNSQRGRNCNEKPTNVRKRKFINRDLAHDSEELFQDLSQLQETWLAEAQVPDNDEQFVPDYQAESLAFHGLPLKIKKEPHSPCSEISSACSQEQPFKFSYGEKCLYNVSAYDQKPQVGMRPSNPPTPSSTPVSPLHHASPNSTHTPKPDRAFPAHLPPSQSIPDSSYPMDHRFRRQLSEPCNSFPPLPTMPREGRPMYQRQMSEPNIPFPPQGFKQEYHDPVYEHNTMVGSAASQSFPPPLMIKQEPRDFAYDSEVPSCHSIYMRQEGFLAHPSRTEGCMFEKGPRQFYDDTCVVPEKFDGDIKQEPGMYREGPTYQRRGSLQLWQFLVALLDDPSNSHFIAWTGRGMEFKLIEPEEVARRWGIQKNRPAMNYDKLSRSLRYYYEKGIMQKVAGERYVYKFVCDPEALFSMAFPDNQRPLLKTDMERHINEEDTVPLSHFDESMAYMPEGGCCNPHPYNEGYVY
# Outline: as §1
# ERF = biological target: T8, ERF (Homo sapiens, UniProt P50548 1-548)
# T8 sequence: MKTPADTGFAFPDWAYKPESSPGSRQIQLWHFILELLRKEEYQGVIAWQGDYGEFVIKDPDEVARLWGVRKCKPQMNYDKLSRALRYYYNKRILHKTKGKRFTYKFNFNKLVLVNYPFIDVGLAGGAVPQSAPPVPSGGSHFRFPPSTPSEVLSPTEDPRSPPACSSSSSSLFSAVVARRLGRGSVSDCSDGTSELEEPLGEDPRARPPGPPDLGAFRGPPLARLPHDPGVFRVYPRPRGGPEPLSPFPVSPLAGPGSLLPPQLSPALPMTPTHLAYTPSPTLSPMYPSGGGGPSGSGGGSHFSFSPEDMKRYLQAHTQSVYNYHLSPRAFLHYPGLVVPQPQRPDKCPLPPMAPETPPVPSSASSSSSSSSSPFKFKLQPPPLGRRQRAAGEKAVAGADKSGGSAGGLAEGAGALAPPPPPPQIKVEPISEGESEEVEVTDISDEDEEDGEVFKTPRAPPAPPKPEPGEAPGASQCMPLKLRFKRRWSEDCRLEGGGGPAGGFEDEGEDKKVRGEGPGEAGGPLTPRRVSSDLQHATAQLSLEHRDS
# Outline: as §1
# ETV3L = biological target: T9, ETV3L (Homo sapiens, UniProt Q6ZN32 1-361)
# T9 sequence: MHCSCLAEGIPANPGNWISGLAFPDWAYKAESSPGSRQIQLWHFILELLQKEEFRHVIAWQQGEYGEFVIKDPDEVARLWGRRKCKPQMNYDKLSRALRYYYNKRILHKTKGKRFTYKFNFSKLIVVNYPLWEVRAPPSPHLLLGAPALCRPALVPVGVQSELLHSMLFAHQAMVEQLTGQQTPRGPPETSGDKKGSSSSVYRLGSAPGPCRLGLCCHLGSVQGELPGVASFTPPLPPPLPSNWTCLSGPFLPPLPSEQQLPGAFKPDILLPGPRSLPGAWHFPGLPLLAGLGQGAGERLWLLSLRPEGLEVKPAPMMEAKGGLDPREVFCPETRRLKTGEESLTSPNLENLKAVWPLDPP
# Outline: as §1
# ETS2 = biological target: T10, ETS2 (Homo sapiens, UniProt P15036 1-469)
# T10 sequence: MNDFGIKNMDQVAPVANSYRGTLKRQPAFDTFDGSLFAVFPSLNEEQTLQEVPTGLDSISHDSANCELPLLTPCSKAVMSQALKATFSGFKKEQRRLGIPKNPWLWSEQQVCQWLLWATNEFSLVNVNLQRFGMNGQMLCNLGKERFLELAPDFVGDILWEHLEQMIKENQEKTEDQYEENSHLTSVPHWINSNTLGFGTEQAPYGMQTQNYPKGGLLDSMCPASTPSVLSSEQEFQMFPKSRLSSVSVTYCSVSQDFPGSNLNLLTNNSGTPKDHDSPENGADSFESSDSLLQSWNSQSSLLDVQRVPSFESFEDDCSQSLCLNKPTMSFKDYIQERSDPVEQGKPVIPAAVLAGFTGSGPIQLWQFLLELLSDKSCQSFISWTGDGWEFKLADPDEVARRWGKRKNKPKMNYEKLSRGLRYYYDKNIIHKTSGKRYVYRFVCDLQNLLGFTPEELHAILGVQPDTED
# Outline: as §1
# SPDEF = biological target: T11, SPDEF (Homo sapiens, UniProt O95238 1-335)
# T11 sequence: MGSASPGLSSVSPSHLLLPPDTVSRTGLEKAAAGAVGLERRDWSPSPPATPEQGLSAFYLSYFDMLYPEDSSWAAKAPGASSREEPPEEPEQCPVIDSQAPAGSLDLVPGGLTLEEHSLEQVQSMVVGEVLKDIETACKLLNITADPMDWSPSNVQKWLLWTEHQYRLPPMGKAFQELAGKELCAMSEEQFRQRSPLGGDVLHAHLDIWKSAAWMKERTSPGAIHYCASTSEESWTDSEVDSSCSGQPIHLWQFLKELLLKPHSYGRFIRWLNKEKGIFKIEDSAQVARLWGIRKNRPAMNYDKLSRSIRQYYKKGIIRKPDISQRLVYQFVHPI
# Outline: as §1
# ETV7 = biological target: T12, ETV7 (Homo sapiens, UniProt Q9Y603 1-341)
# T12 sequence: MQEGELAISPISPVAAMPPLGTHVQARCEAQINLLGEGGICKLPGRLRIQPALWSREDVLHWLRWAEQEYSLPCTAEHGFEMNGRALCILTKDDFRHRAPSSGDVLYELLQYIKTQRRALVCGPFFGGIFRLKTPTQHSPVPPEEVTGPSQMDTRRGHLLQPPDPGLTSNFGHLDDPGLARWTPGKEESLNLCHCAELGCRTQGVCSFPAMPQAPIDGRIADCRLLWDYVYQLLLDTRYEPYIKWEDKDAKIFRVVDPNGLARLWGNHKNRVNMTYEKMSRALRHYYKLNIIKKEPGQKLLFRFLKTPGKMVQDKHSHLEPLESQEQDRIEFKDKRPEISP
# Outline: as §1
# ETV3 = biological target: T13, ETV3 (Homo sapiens, UniProt P41162-2 1-143)
# T13 sequence: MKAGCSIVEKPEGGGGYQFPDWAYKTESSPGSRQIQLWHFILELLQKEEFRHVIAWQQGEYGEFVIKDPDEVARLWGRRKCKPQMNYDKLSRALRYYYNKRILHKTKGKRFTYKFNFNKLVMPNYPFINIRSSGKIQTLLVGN
# Outline: as §1
# ETV6 = ETV6 (Homo sapiens, UniProt P41212 1-452)
# Sequence of ETV6 (P41212 whole entry): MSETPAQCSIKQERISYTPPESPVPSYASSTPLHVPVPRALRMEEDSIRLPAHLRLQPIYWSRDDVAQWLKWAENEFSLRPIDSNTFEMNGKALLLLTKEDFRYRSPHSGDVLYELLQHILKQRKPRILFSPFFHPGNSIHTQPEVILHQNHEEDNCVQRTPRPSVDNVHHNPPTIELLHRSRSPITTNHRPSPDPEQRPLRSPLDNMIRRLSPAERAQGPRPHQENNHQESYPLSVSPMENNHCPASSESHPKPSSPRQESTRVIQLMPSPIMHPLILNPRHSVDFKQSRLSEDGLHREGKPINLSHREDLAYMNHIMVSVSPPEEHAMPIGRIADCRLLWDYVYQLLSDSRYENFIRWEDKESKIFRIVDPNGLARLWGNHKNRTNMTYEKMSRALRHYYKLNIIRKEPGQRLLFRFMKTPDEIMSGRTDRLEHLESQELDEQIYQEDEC
# Outline: as §1
sequence,measurement,setting,value
AGCACA,binding signal,ELK1,"1.01 fold enrichment (6-mer frequency, TF over GST control)"
same,binding signal,GABPA,"1.08 fold enrichment (6-mer frequency, TF over GST control)"
same,binding signal,ERG,"1.03 fold enrichment (6-mer frequency, TF over GST control)"
same,binding signal,ELF1,"1.06 fold enrichment (6-mer frequency, TF over GST control)"
same,binding signal,EHF,"1.04 fold enrichment (6-mer frequency, TF over GST control)"
same,binding signal,ELK3,"1.06 fold enrichment (6-mer frequency, TF over GST control)"
same,binding signal,ETV5,"1.07 fold enrichment (6-mer frequency, TF over GST control)"
same,binding signal,SPIC,"1.02 fold enrichment (6-mer frequency, TF over GST control)"
same,binding signal,ELF4,"1.08 fold enrichment (6-mer frequency, TF over GST control)"
same,binding signal,ELK4,"1.02 fold enrichment (6-mer frequency, TF over GST control)"
same,binding signal,ETV1,"1.02 fold enrichment (6-mer frequency, TF over GST control)"
same,binding signal,ERF,"1.13 fold enrichment (6-mer frequency, TF over GST control)"
same,binding signal,ETV3L,"1.14 fold enrichment (6-mer frequency, TF over GST control)"
same,binding signal,ETS2,"1.02 fold enrichment (6-mer frequency, TF over GST control)"
same,binding signal,SPDEF,"1.07 fold enrichment (6-mer frequency, TF over GST control)"
same,binding signal,ETV7,"1.01 fold enrichment (6-mer frequency, TF over GST control)"
same,binding signal,ETV3,"1.05 fold enrichment (6-mer frequency, TF over GST control)"
same,binding signal,ETV6,"1.11 fold enrichment (6-mer frequency, TF over GST control)"
